PubChem BioAssay (Tox21)
Records with an inconclusive call do not appear. Entries that show only a call come without a potency. Calls of active or inactive are those of the source. Calls come from the whole dose curve; as a rule, active = well fitted curve in the direction sought with a large enough effect in the repeat runs; inconclusive = weak or mixed curves; inactive = no such curve, though single readings can be large; an effect the other way counts as inactive or inconclusive.

Experiments:
[1] = biological target: Cytochrome P450 2D6 (Homo sapiens) (UniProt P10635); assay: Cytochrome P450 Family 2 Subfamily D Member 6 (CYP2D6) small molecule antagonists: luciferase reporter qHTS assay (AID 1671196); note: nearly all actives have a fitted effect of over 50% in size; note: potency is the fitted concentration of half-maximal effect
Outline: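 Each well received CYP2D6 with its proluciferin substrate and chemical, sat 10 min, then got NADPH regeneration solution for 1 h at room temperature. Luminescence in RLU served as the activity measure.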

[2] = biological target: Cytochrome P450 2C19 (Homo sapiens) (UniProt P33261); assay: Cytochrome P450 Family 2 Subfamily C Member 19 (CYP2C19) small molecule antagonists: luciferase reporter qHTS assay (AID 1671197); note: nearly all actives have a fitted effect of over 65% in size; note: potency is the fitted concentration of half-maximal effect
Outline: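 Compounds were tested on CYP2C19 activity via proluciferin conversion to luciferin. The 37C, 1 h reaction followed NADPH addition; detection reagent stopped it.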

[3] = biological target: Cytochrome P450 2C9 (Homo sapiens) (UniProt P11712); assay: Cytochrome P450 Family 2 Subfamily C Member 9 (CYP2C9) small molecule antagonists: luciferase reporter qHTS assay (AID 1671198); note: nearly all actives have a fitted effect of over 50% in size; note: potency is the fitted concentration of half-maximal effect
Outline: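 CYP2C9 activity was measured with a P450-Glo proluciferin substrate. Enzyme–substrate mix was held with compound for 10 min at room temperature, then NADPH regeneration solution was added for 1 h at 37C. Luciferin product was read as luminescence.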

[4] = biological target: Voltage-gated inwardly rectifying potassium channel KCNH2 (Homo sapiens) (UniProt Q12809); assay: Human Ether-a-go-go-Related Gene (hERG) channel small molecule antagonists: fluorescence cell-based qHTS assay (AID 1671200);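 note: hERG-expressing U2OS cells given a thallium stimulus after FluxOR II dye loading; series mostly up to about 77 µM; nearly all actives have a fitted effect of over 50% in size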
Outline: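 Quantitative HTS in hERG-U2OS cells: thallium entry through the channel reports activity, read as continuous 480/540 nm fluorescence over 2 min after stimulus addition.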

[5] = biological target: Cytochrome P450 3A4 (Homo sapiens) (UniProt P08684); assay: Cytochrome P450 Family 3 Subfamily A Member 4 (CYP3A4) small molecule antagonists: luciferase reporter qHTS assay (AID 1671201); note: nearly all actives have a fitted effect of over 50% in size; note: potency is the fitted concentration of half-maximal effect
Outline: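 Inhibition of CYP3A4 is measured as loss of light: the enzyme converts a proluciferin substrate to luciferin, detected luminescently. Reaction ran 1 h at room temperature with NADPH regeneration after a 10 min compound preincubation.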

[6] = biological target: Cytochrome P450 1A2 (Homo sapiens) (UniProt P05177); assay: Cytochrome P450 Family 1 Subfamily A Member 2 (CYP1A2) small molecule antagonists: luciferase reporter qHTS assay (AID 1671199); note: nearly all actives have a fitted effect of over 50% in size; note: potency is the fitted concentration of half-maximal effect
Outline: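 Enzymatic CYP1A2 assay, human, luminescent: 10 min compound–enzyme–substrate preincubation, 1 h NADPH-dependent turnover, 20 min detection step, room temperature throughout. Reduced light indicates lower CYP1A2 activity.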

Chain of Cytochrome P450 2C9 (Homo sapiens) (P11712 whole entry, looked up): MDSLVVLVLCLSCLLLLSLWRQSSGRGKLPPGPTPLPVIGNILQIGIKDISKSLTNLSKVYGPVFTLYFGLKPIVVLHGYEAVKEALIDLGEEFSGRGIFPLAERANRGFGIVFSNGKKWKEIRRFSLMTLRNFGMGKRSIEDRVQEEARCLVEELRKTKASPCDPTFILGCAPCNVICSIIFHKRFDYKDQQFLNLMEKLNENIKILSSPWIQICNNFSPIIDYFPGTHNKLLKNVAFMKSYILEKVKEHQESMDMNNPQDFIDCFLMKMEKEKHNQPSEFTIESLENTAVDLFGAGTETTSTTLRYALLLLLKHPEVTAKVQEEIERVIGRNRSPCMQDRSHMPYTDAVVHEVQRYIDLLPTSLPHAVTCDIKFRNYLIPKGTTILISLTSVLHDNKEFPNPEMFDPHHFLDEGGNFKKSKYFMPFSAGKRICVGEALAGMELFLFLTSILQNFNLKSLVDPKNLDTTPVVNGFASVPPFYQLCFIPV
Chain of Cytochrome P450 2D6 (Homo sapiens) (P10635 whole entry, looked up): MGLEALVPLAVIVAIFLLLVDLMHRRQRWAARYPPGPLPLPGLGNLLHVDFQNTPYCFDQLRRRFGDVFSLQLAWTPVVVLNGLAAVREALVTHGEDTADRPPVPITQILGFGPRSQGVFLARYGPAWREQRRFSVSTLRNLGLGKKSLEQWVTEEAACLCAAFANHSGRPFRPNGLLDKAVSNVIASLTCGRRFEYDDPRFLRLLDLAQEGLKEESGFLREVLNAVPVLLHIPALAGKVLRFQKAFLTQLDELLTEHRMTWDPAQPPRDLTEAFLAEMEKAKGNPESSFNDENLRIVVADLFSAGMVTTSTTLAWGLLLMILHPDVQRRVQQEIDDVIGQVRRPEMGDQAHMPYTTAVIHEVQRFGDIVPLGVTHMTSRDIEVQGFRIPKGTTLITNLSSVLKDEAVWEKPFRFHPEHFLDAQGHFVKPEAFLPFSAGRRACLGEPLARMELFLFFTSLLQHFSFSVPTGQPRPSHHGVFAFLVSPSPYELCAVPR
Chain of Cytochrome P450 1A2 (Homo sapiens) (P05177 whole entry, looked up): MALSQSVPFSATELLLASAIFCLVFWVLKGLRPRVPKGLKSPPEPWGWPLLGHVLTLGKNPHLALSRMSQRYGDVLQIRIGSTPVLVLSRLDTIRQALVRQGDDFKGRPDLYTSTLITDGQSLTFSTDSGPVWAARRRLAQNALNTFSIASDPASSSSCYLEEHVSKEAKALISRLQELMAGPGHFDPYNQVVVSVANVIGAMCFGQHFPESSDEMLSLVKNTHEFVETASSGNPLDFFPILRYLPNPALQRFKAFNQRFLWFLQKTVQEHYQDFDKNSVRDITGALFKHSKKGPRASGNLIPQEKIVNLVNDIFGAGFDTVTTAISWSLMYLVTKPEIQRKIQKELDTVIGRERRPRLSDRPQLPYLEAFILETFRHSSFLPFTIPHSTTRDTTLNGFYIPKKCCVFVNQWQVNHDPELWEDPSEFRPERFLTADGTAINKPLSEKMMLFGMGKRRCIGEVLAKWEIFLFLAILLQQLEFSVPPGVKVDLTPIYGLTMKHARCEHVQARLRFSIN
Chain of Cytochrome P450 3A4 (Homo sapiens) (P08684 whole entry, looked up): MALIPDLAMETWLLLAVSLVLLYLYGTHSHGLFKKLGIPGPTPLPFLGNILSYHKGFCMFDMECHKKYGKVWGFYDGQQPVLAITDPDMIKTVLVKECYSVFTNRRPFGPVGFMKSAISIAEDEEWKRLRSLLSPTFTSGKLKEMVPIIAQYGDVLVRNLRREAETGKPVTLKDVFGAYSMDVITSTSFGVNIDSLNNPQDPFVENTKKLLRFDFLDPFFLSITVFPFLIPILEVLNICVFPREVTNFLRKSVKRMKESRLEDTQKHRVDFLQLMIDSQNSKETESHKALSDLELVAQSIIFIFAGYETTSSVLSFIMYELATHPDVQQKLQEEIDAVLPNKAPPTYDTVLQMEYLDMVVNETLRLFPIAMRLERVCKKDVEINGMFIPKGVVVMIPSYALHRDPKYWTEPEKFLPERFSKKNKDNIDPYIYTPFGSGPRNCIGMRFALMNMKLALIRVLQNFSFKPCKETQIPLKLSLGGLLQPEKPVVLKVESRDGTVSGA
Chain of Voltage-gated inwardly rectifying potassium channel KCNH2 (Homo sapiens) (Q12809 whole entry, looked up): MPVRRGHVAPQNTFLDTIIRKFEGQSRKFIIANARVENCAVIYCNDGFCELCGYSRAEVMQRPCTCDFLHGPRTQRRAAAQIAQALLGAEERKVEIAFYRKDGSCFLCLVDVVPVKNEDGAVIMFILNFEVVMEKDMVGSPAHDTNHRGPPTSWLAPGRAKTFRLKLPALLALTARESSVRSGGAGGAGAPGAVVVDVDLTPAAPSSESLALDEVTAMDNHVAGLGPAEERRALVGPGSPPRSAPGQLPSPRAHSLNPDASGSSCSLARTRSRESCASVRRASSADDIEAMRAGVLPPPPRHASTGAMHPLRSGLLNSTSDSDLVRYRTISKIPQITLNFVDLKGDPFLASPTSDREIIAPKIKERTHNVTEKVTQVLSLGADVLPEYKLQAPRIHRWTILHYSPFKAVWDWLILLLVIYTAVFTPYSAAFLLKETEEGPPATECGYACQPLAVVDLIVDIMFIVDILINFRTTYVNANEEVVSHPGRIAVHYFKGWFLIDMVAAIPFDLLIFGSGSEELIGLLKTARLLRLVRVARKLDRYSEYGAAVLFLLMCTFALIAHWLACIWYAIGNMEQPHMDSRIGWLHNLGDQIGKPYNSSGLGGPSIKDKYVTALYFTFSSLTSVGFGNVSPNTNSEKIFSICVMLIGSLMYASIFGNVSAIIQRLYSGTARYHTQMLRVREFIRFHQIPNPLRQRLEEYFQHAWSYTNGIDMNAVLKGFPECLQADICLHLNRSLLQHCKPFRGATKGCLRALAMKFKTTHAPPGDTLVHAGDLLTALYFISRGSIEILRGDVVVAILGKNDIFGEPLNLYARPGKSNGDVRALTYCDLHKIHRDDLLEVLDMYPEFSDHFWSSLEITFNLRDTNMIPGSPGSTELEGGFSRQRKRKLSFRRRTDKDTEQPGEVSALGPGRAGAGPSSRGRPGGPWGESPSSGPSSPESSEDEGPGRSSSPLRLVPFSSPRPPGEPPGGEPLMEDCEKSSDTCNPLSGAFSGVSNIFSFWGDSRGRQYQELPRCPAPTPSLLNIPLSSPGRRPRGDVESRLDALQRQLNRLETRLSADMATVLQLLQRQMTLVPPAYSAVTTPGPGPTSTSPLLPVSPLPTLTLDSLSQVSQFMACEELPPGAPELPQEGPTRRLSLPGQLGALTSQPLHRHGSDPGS
Chain of Cytochrome P450 2C19 (Homo sapiens) (P33261 whole entry, looked up): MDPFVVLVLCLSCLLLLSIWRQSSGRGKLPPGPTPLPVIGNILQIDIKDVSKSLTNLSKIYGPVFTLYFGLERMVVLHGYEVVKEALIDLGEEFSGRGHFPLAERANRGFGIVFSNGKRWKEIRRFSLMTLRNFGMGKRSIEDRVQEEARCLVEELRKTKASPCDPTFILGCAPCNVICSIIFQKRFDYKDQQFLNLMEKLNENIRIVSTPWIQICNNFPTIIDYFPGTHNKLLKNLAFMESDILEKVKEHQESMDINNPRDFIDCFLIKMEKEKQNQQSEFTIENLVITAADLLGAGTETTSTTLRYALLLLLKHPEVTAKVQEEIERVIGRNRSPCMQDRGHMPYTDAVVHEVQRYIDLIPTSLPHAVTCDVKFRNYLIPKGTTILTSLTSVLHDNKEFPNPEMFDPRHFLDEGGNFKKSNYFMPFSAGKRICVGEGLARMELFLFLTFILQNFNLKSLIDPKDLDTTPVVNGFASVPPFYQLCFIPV

Row | Compound | Potency [1] | Potency [2] | Potency [3] | Potency [4] | Potency [5] | Potency [6]
1 | N#Cc1ccccc1C#N | inactive | inactive | inactive | inactive | inactive | 
2 | N=C(N)N | inactive | inactive |  | inactive | inactive | inactive
3 | CCC(C)(C)C | inactive | inactive |  |  | inactive | 37.7 µM (active)
4 | CC(C)CC(O)Cc1ccccc1 (stereo unspecified) | inactive | 71 µM (active) |  | inactive | inactive | 
5 | CC(=O)c1c(C)cc(C(C)(C)C)cc1C | inactive | 71 µM (active) | inactive | inactive | inactive | 
6 | C/C=C(\C)C(=O)OC/C=C(\C)CCC=C(C)C | inactive | inactive |  | inactive | inactive | 
7 | CCCCCC(=O)CC | inactive | inactive |  | inactive | inactive | inactive
8 | O=C(O)Cc1c(Cl)ccc(Cl)c1Cl | inactive | 15.9 µM (active) |  | inactive | 12.6 µM (active) | 25.2 µM (active)
9 | CC(=O)OC1CCC(C(C)(C)C)CC1 (stereo unspecified) | inactive | inactive | inactive |  | inactive | 
10 | Clc1ccc2c(c1)Nc1ccccc1S2 | inactive | 3.89 µM (active) |  | inactive | inactive | 0.347 µM (active)
11 | CCCCCCCCS(=O)(=O)O | inactive | inactive |  | inactive | inactive | inactive
12 | CC/C=C\CCOC(=O)c1ccccc1 | inactive | inactive | inactive | inactive | inactive | 
13 | COC(=O)c1c(C)cc(O)c(C)c1O | 31.7 µM (active) | 7.96 µM (active) |  | inactive |  | 0.252 µM (active)
14 | C=CCON/C(CCC)=C1\C(=O)CC(C)(C)C(C(=O)OC)=C1O | inactive | 78.7 µM (active) | 35.2 µM (active) | inactive | 35.2 µM (active) | 
15 | Cc1ccc2ccccc2n1 | inactive | inactive | inactive | inactive | inactive | 
16 | O=c1c(O)c(O)c1=O | inactive | inactive | inactive |  | inactive | 
17 | C=COCCCCO | inactive | inactive |  | inactive | inactive | 
18 | Nc1nc(Cl)cc(Cl)n1 | inactive | inactive | inactive | inactive | inactive | 
19 | CCC(C)SSC(C)CC (stereo unspecified) | 31.7 µM (active) | inactive | inactive | inactive | inactive | 
20 | O=C(O)COc1ccc2ccccc2c1 | inactive | inactive |  | inactive | inactive | inactive
21 | CNC(=O)c1c(I)c(NC(C)=O)c(I)c(C(=O)O)c1I | inactive | inactive | inactive | inactive | inactive | 
22 | CC(C)(C)C(=O)CCc1ccc(Cl)cc1 | inactive | 7.1 µM (active) |  | inactive | inactive | 22.4 µM (active)
23 | C=CCN(CC=C)CC=C | inactive | inactive |  | inactive | inactive | inactive
24 | COc1ccccc1N1CCN(CC(O)COc2cc(OC)c(OC)c(OC)c2)CC1 (stereo unspecified) | inactive | inactive |  | inactive | inactive | 
25 | O=Cc1ccccc1S(=O)(=O)O | inactive | inactive |  | inactive | inactive | inactive
26 | Cc1ccc(O)c([N+](=O)[O-])c1 | 71.8 µM (active) | inactive | inactive | inactive | inactive | 
27 | CCO[Si](CC(C)C)(OCC)OCC | 44.8 µM (active) | 35.6 µM (active) | 39.9 µM (active) | inactive | 31.7 µM (active) | 
28 | CC(CC(=O)Cl)CC(C)(C)C (stereo unspecified) | inactive | 80.2 µM (active) |  | inactive | inactive | 
29 | CC/C=C/CCCCCCCCCCOC(C)=O | inactive | inactive | inactive | inactive | inactive | 
30 | CCN(CC)CC | 23.6 µM (active) | 59.4 µM (active) |  | inactive | inactive | inactive
